This is an account of results in PubChem BioAssay (NCATS).

Records with an inconclusive call do not appear. Calls of active or inactive are those of the source. The call rests on the fitted dose curve; in most records, active means well fitted curve in the direction sought with a large enough effect; inconclusive means small, poorly fitted or top-dose-only effect, or another doubt; inactive means no such curve, though single readings can be large; an effect the other way counts as inactive or inconclusive.

Assay [1] can be described thus: qHTS of pediatric cancer cell lines to identify multiple opportunities for drug repurposing: Primary screen for SJ-GBM2 cells (AID 1347091). In outline: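 Eight- or eleven-point concentration series, 48 h treatment at 37 degrees C in growth media; readout CellTiter-Glo luminescence. Potency and efficacy were taken from the concentration-response curves.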
In general terms: qHTS replaces the single test concentration by a dilution series.

Assay [2] in a line: qHTS of pediatric cancer cell lines to identify multiple opportunities for drug repurposing: Primary screen for A673 cells (AID 1347092). Further: nearly all actives have a fitted effect of over 45% in size. Further: potency means the concentration at half of the fitted maximal effect. Put shortly:
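A673 cells (500-1,000 cells/well in growth media) were pre-incubated 5 h at 37 degrees C, then exposed to compounds for 48 h. Viability was read as CellTiter-Glo luminescence; concentration-response curves came directly from the primary screen.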

Assay [3] is described as follows: qHTS of pediatric cancer cell lines to identify multiple opportunities for drug repurposing: Primary screen for BT-37 cells (AID 1347094). Further: series mostly up to about 57 µM. In outline:
(§1)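 Cells plated at 500-1,000/well in growth medium, compounds added after 5 h. MIPE tested at 11 points (from 0.78 nM), NPC at 8 points (from 0.59 nM). CellTiter-Glo luminescence after 48 h; concentration-response curves from primary screen.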

Assay [4] in a line: qHTS of pediatric cancer cell lines to identify multiple opportunities for drug repurposing: Primary screen for NB-EBc1 cells (AID 1347095). Further: potency means the concentration at half of the fitted maximal effect. In outline: as §1
Assay [5] can be described thus: qHTS of pediatric cancer cell lines to identify multiple opportunities for drug repurposing: Primary screen for U-2 OS cells (AID 1347096). Further: nearly all actives have a fitted effect of over 50% in size. Further: potency means the concentration at half of the fitted maximal effect. Put shortly:
(§2)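 Cells (500-1,000/well) in growth media were settled 5 h at 37 degrees C, then given compounds for 48 h. Viability was read as CellTiter-Glo luminescence. Primary runs used MIPE at 11 points (0.78 nM-46 µM) and NPC at 8 points (0.59 nM-46 µM); follow-ups used 11 points.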

Assay [6] in a line: qHTS of pediatric cancer cell lines to identify multiple opportunities for drug repurposing: Primary screen for Saos-2 cells (AID 1347097). Further: nearly all actives have a fitted effect of over 40% in size. Put shortly: as §1
Assay [7] in a line: qHTS of pediatric cancer cell lines to identify multiple opportunities for drug repurposing: Primary screen for SK-N-SH cells (AID 1347098). Further: nearly all actives have a fitted effect of over 65% in size. Further: potency means the concentration at half of the fitted maximal effect. Put shortly:
(§3)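 Cells (500-1,000/well) rested 5 h, then received compounds for 48 h; metabolically active cells were measured by CellTiter-Glo luminescence. Final concentrations spanned up to 46 µM (MIPE, 11-point) or 0.59 nM-46 µM (NPC, 8-point) in primary screens, 11-point in follow-ups.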

Assay [8] in a line: qHTS of pediatric cancer cell lines to identify multiple opportunities for drug repurposing: Primary screen for NB1643 cells (AID 1347099). Further: nearly all actives have a fitted effect of over 50% in size. Further: potency means the concentration at half of the fitted maximal effect. In outline: as §1
The nature of assay [9]: qHTS of pediatric cancer cell lines to identify multiple opportunities for drug repurposing: Primary screen for LAN-5 cells (AID 1347100). Further: potency means the concentration at half of the fitted maximal effect. In outline: as §2
A short description of assay [10]: qHTS of pediatric cancer cell lines to identify multiple opportunities for drug repurposing: Primary screen for BT-12 cells (AID 1347101). Further: nearly all actives have a fitted effect of over 25% in size. In outline:
as §3

Assay [11] in a line: qHTS of pediatric cancer cell lines to identify multiple opportunities for drug repurposing: Primary screen for Rh18 cells (AID 1347102). Further: nearly all actives have a fitted effect of over 65% in size. Further: potency means the concentration at half of the fitted maximal effect. Put shortly: as §2
Assay [12] can be described thus: qHTS of pediatric cancer cell lines to identify multiple opportunities for drug repurposing: Primary screen for OHS-50 cells (AID 1347103). Further: nearly all actives have a fitted effect of over 40% in size. Put shortly:
as §3

Assay [13] in a line: qHTS of pediatric cancer cell lines to identify multiple opportunities for drug repurposing: Primary screen for RD cells (AID 1347104). Further: nearly all actives have a fitted effect of over 55% in size. Further: potency means the concentration at half of the fitted maximal effect. Put shortly: as §1
Assay [14] is described as follows: qHTS of pediatric cancer cell lines to identify multiple opportunities for drug repurposing: Primary screen for MG 63 (6-TG R) cells (AID 1347105). Further: nearly all actives have a fitted effect of over 50% in size. Put shortly: as §1
The nature of assay [15]: qHTS of pediatric cancer cell lines to identify multiple opportunities for drug repurposing: Primary screen for control Hh wild type fibroblast cells (AID 1347106).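 Further: series mostly up to about 46 µM; a drop in luminescence marks cytotoxicity and a rise apparent proliferation; nearly all actives have a fitted effect of over 55% in size.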 In outline:
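Viability after 48 h compound treatment at 37C, 500-1,000 cells/well, read as ATP luminescence with CellTiter-Glo. Primary screens used 11-point (MIPE, 0.78 nM-46 µM) or 8-point (NPC, 0.59 nM-46 µM) final concentrations; follow-up screens used 11-point dilutions.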

Assay [16] can be described thus: qHTS of pediatric cancer cell lines to identify multiple opportunities for drug repurposing: Primary screen for Rh30 cells (AID 1347107). Further: series mostly up to about 46 µM; nearly all actives have a fitted effect of over 75% in size. Put shortly:
as §2

Assay [17] is described as follows: qHTS of pediatric cancer cell lines to identify multiple opportunities for drug repurposing: Primary screen for Rh41 cells (AID 1347108). Further: nearly all actives have a fitted effect of over 70% in size. Further: potency means the concentration at half of the fitted maximal effect. In outline: as §1
The nature of assay [18]: qHTS of pediatric cancer cell lines to identify multiple opportunities for drug repurposing: Confirmatory screen for NB1643 cells (AID 1347109). Further: nearly all actives have a fitted effect of over 45% in size. In outline: as §2
Assay [19] can be described thus: qHTS of pediatric cancer cell lines to identify multiple opportunities for drug repurposing: Primary screen for SK-N-MC cells (AID 1347093). Further: potency means the concentration at half of the fitted maximal effect. In outline:
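Metabolically active cells were quantified by ATP-dependent luminescence (CellTiter-Glo, 15 min at room temperature) following 48 h treatment. Cells had been plated at 500-1,000 per well and settled for 5 h beforehand.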

In the case of `CC(C[N+](C)(C)C)OC(N)=O` (stereo unspecified), the Potency entry in assay [1], in [2], in assay [3], in [4], in assay [5] and in assay [6] was “inactive” throughout. The Potency entry in assay [7], in [8], in [9], in assay [10], in [11] and in assay [12] was “inactive” in each case. Further, the Potency result in assay [13], in assay [14], in assay [15], in assay [16] and in assay [17] was “inactive” throughout.

For the molecule `Nc1nc2c(ncn2COCCO)c(=O)[nH]1`, the Potency entry in [1], in [2], in assay [3], in assay [4], in [5] and in [6] was “inactive” throughout. For the same molecule, the Potency entry in assay [7], in [8], in assay [9], in assay [10], in [11] and in assay [13] was “inactive” throughout. For the same molecule, the Potency result in assay [14], in assay [15], in assay [16], in [17] and in [18] was “inactive” in each case.

In the case of `Cn1cnc2c(F)c(Nc3ccc(Br)cc3Cl)c(C(=O)NOCCO)cc21`, the Potency result in assay [1], in [12] and in [15] was “inactive” throughout. The Potency in [2] was 2.35 µM (active); in assay [19], 2.64 µM (active); in assay [8], 9.35 µM (active); in [17], 14.8 µM (active).

As to `Cc1c(CCOc2ccc(C(=O)O)cc2)c2cc(Cl)ccc2n1C(c1ccccc1)c1ccccc1`, the Potency result in [1], in assay [5], in assay [6], in assay [11], in assay [14] and in assay [17] was “inactive” in each case. Besides, the Potency is 18.7 µM (active) in assay [2] and 24.1 µM (active) in [7].

Turning to `CNCc1ccc(-c2[nH]c3cc(F)cc4c3c2CCNC4=O)cc1`, the Potency result in [1], in [5], in assay [6], in assay [10], in assay [11] and in [12] was “inactive” throughout. Further, the Potency entry in [14], in assay [16] and in assay [17] was “inactive” in each case. In addition, the Potency in [2] was 4.69 µM (active).

Take `COc1ccc2nc(S(=O)Cc3ncc(C)c(OC)c3C)[nH]c2c1` (stereo unspecified): the Potency entry in assay [1], in assay [3], in assay [4], in assay [5], in [6] and in assay [7] was “inactive” throughout. The Potency entry in assay [9], in assay [11], in [13], in [14], in [15] and in assay [16] was “inactive” each time. Besides, the Potency entry in [17] was “inactive”.

As to `Cn1c(=O)c(F)c(Nc2ccc(I)cc2F)c2c(=O)n(C[C@@H](O)CO)cnc21`, the Potency result in [1], in [2], in assay [14] and in assay [16] was “inactive” each time. The Potency in [5] was 5.9 µM (active); in [7], 6.81 µM (active); in assay [11], 20.9 µM (active); in [13] it was 0.0296 µM (active).

For the molecule `CCCC(CCC)C(=O)O`, the Potency result in assay [1], in assay [2], in [3], in assay [4], in assay [5] and in assay [6] was “inactive” in each case. Besides, the Potency result in assay [7], in [8], in [9], in [10], in [11] and in assay [12] was “inactive” in each case. The Potency result in [13], in assay [14], in [15], in [16] and in [17] was “inactive” each time.

In the case of `CCOc1cc(C=C2C(=O)N(c3ccccc3)N=C2C)cc(Cl)c1OCC(=O)OC`, the Potency entry in assay [3], in [5], in assay [6], in assay [10], in assay [13] and in assay [16] was “inactive” throughout. In addition, the figures for the Potency in assay [4] and in assay [9] were 20.9 µM (active) and 18.7 µM (active), respectively.

For the molecule `Nc1cccc(S(=O)(=O)N2CCCN(S(=O)(=O)c3ccc4c(c3)OCCO4)CC2)c1`, the Potency entry in assay [2], in assay [3], in assay [4], in assay [5], in [9] and in assay [11] was “inactive” throughout. For the same molecule, the Potency result in assay [13], in [14], in [15] and in [16] was “inactive” throughout.

In the case of `OC(CN1CCC(Cc2ccc(F)cc2)CC1)c1ccc(Cl)cc1` (stereo unspecified), the Potency entry in assay [2], in assay [3], in assay [5], in assay [6], in assay [9] and in assay [10] was “inactive” in each case. Moreover, the Potency entry in assay [11], in assay [12], in [13], in assay [14], in [15] and in assay [16] was “inactive” throughout. Further, the Potency entry in [17] was “inactive”.

As for `COc1ccccc1-c1cccc(-c2c(O)c3cc(C#N)c(Cl)cc3[nH]c2=O)c1`, the Potency entry in assay [2], in assay [5], in assay [7], in [8], in [9] and in assay [11] was “inactive” each time. Moreover, the Potency entry in [13], in [14], in assay [15], in assay [16] and in assay [17] was “inactive” each time. Further, the Potency in [19] is 34 µM (active); in [4] it was 7.62 µM (active).
